# Data taken from PubChem BioAssay (Tox21).
# Unmarked numbers belong to inactive results. Records with an inconclusive call do not appear. Where a call stands in place of a potency, no number is given. Activity calls are given as the source filed them. The call rests on the fitted dose curve; in most records, active means well fitted curve in the direction sought with a large enough effect in the repeat runs; inconclusive means weak or mixed curves; inactive means no such curve, though single readings can be large; an effect the other way counts as inactive or inconclusive.
# How the values were obtained:
# [1] = A CellTox Green Cytotoxicity Assay to monitor cytotoxicity in HepG2 cells - 8 hour (AID 1224890); further: nearly all actives have a fitted effect of over 45% in size
# How it was run: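 Continuous culture of HepG2 cells with a membrane-impermeant DNA dye; rising fluorescence marks dead cells. Compound exposure lasted up to 40 h at 37 C, with reads every 8 h from 0 h.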
# [2] = qHTS assay to identify small molecule antagonists of the estrogen receptor alpha (ER-alpha) signaling pathway using the BG1 cell line in the presence of 0.1 nM 17-beta-estradiol - cell viability counter screen (AID 1259241); further: nearly all actives have a fitted effect of over 40% in size
# How it was run: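 Viability in VM7Luc4E2 cells after 22 hr compound exposure under 0.1 nM 17beta-estradiol stimulation, by CellTiter-Fluor.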
# [3] = qHTS assay to identify small molecule antagonists of the androgen receptor (AR) signaling pathway using the MDA cell line in the presence of 0.5 nM R1881 - cell viability counter screen (AID 1259242); further: nearly all actives have a fitted effect of over 45% in size
# How it was run: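 Fluorescence from CellTiter-Fluor, which reports protease activity of live cells, was read 30 min after reagent addition to MDA-kb2 cells that had been incubated 16 hr with compound and 0.5 nM R1881.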
# [4] = target: Estrogen receptor (Homo sapiens) (UniProt P03372); experiment: qHTS assay to identify small molecule antagonists of the estrogen receptor alpha (ER-alpha) signaling pathway using the BG1 cell line in the presence of 0.1 nM 17-beta-estradiol (AID 1259244); further: nearly all actives have a fitted effect of over 50% in size
# How it was run: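 Quantitative high-throughput screen in VM7Luc4E2 cells: compound plus 0.1 nM E2 (final), 22 h, 37C, 5% CO2; ONE-Glo added, 30 min room temperature, luminescence measured.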
# [5] = qHTS assay to identify small molecule HDAC inhibitors (AID 1259364); further: nearly all actives have a fitted effect of over 45% in size; further: potency means the concentration at half of the fitted maximal effect; on activity change, negative = inhibition: top concentration of the series differs between compounds
# How it was run: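 Endogenous HDAC class I/II activity was measured in wild-type HCT-116 cells by HDAC-Glo luminescence after 2 h compound treatment.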
# [6] = qHTS assay to identify small molecule HDAC inhibitors - cell viability counter screen (AID 1259365); further: series mostly up to about 92 µM; nearly all actives have a fitted effect of over 50% in size
# How it was run: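 Cytotoxicity was gauged in wild-type HCT-116 cells after a brief 2hr treatment with DMSO-dissolved compounds at 37C and 5% CO2, using CellTiter-Glo luminescence developed for 30min at room temperature.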
# [7] = qHTS assay to identify small molecule antagonists of the sonic hedgehog signaling (Shh) pathway - cell viability counter screen (AID 1259367); further: nearly all actives have a fitted effect of over 55% in size; further: potency means the concentration at half of the fitted maximal effect
# How it was run: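 Seed 3T3 Gli1-Luc cells at 2,000 per well; incubate 4 hr; add compound in DMSO, then conditioned medium; incubate at 37C with 5% CO2; add CellTiter-Fluor after 23 hr; read fluorescence 1 hr later.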
# [8] = qHTS assay to identify small molecule agonists of the sonic hedgehog signaling (Shh) pathway - cell viability counter screen (AID 1259366); further: nearly all actives have a fitted effect of over 50% in size; further: potency means the concentration at half of the fitted maximal effect
# How it was run: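 Stable Gli1-Luc NIH/3T3 clone, 2,000 cells/well. Compound exposure 24hr at 37C. Read-out: CellTiter-Fluor fluorescence.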
# Sequence of Estrogen receptor (Homo sapiens) (P03372 whole entry, looked up): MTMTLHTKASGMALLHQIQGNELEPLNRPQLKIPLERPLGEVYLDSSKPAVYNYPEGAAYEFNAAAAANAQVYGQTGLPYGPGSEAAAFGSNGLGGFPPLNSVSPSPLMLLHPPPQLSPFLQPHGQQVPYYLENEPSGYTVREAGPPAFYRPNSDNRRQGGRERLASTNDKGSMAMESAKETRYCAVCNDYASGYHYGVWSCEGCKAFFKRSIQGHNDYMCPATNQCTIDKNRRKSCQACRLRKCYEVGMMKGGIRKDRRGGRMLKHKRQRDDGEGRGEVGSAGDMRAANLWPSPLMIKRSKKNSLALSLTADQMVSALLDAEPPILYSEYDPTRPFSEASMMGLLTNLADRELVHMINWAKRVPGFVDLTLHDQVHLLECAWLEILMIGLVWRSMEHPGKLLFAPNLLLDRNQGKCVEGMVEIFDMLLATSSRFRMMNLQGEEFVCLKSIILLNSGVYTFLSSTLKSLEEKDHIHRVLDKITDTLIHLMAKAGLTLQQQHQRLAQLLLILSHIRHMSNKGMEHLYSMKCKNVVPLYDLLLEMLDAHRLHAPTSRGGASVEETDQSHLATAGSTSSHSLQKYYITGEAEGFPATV
smiles,measurement,setting,value
COc1ccc(/C=C/c2cc(OC)cc(=O)o2)cc1,Potency,[1],inactive
same,Potency,[2],inactive
same,Potency,[3],inactive
same,Potency,[4],inactive
same,Potency,[5],6.26 µM (active)
same,outcome,[6],inactive
same,Potency,[7],inactive
CCOC(=O)CC(O)(CC(=O)OCC)C(=O)OCC,Potency,[1],inactive
same,Potency,[2],inactive
same,Potency,[3],inactive
same,Potency,[4],inactive
same,Potency,[5],inactive
same,outcome,[6],inactive
same,Potency,[8],inactive
same,Potency,[7],inactive
CC1(COc2ccc(CC3SC(=O)NC3=O)cc2)CCCCC1 (centres undefined),Potency,[1],inactive
same,Potency,[2],inactive
same,Potency,[3],inactive
same,Potency,[4],inactive
same,outcome,[6],inactive
same,Potency,[8],inactive
same,Potency,[7],inactive
Cc1ccc2ccccc2c1[N+](=O)[O-],Potency,[1],inactive
same,Potency,[2],inactive
same,Potency,[3],inactive
same,Potency,[4],inactive
same,Potency,[5],inactive
same,outcome,[6],inactive
same,Potency,[8],inactive
same,Potency,[7],inactive
CCCCCCCCCCCCSCCOCCO,Potency,[1],inactive
same,Potency,[2],inactive
same,Potency,[3],inactive
same,Potency,[4],inactive
same,Potency,[5],inactive
same,outcome,[6],inactive
same,Potency,[8],inactive
same,Potency,[7],inactive
Cc1ccc(NC=O)c(C)c1,Potency,[1],inactive
same,Potency,[2],inactive
same,Potency,[3],inactive
same,Potency,[4],inactive
same,outcome,[6],inactive
same,Potency,[8],inactive
same,Potency,[7],inactive
O=C(O)c1ccc2c(c1)nc(C(=O)NC1CCN(C3CC3)CC1)n2Cc1cc(-c2ccc(Cl)s2)on1,cytotoxicity increase,[1],1.82% [at 15.8 µM]
same,"activity change, negative = cytotoxicity",[2],3.2% [at 19 µM]
same,"viability change, negative = cytotoxic",[3],1.29% [at 19 µM]
same,"activity change, negative = inhibition",[4],-4.46% [at 19 µM]
same,"activity change, negative = inhibition",[5],-4.76% [at 19 µM]
same,"activity change, negative = cytotoxicity",[6],0.77% [at 19 µM]
same,"viability change, negative = cytotoxic",[8],1.29% [at 19 µM]
same,"viability change, negative = cytotoxic",[7],0.451% [at 19 µM]
O=C(O)c1ccc2cc(O)ccc2c1,Potency,[1],inactive
same,Potency,[2],inactive
same,Potency,[3],inactive
same,Potency,[4],inactive
same,Potency,[5],inactive
same,outcome,[6],inactive
same,Potency,[8],inactive
same,Potency,[7],inactive
c1ccc(-c2ccc(-c3ccccc3)cc2)cc1,cytotoxicity increase,[1],-1.41% [at 15.8 µM]
same,"activity change, negative = cytotoxicity",[2],0.519% [at 19 µM]
same,"viability change, negative = cytotoxic",[3],1.4% [at 19 µM]
same,"activity change, negative = inhibition",[4],56.5% [at 19 µM]
same,Potency,[5],4.45 µM (active)
same,"activity change, negative = cytotoxicity",[6],0.606% [at 19 µM]
same,"viability change, negative = cytotoxic",[8],0.865% [at 19 µM]
same,"viability change, negative = cytotoxic",[7],-1.08% [at 19 µM]
C[C@H]1C[C@H]2[C@@H]3CCC4=CC(=O)C=C[C@]4(C)[C@@]3(F)[C@@H](O)C[C@]2(C)[C@@]1(O)C(=O)COP(=O)(O)O,Potency,[1],inactive
same,Potency,[2],inactive
same,Potency,[3],inactive
same,Potency,[4],inactive
same,outcome,[6],inactive
same,Potency,[8],inactive
same,Potency,[7],inactive
Clc1cc(Cl)c2c(c1)N=C1CCCCCN1C2,Potency,[1],inactive
same,Potency,[2],inactive
same,Potency,[3],inactive
same,Potency,[4],inactive
same,outcome,[6],inactive
same,Potency,[8],inactive
same,Potency,[7],inactive
CC(=O)c1cccnc1,Potency,[1],inactive
same,Potency,[2],inactive
same,Potency,[3],inactive
same,Potency,[4],inactive
same,outcome,[6],inactive
same,Potency,[8],inactive
same,Potency,[7],inactive
Cc1ccccc1CCO,Potency,[1],inactive
same,Potency,[2],inactive
same,Potency,[3],inactive
same,Potency,[4],inactive
same,Potency,[5],inactive
same,outcome,[6],inactive
same,Potency,[8],inactive
same,Potency,[7],inactive
CCCCCO,Potency,[1],inactive
same,Potency,[2],inactive
same,Potency,[3],inactive
same,Potency,[4],inactive
same,outcome,[6],inactive
same,Potency,[8],inactive
same,Potency,[7],inactive
COc1cc(C)c(Cc2cnc(N)nc2N)cc1OC,Potency,[1],inactive
same,Potency,[2],inactive
same,Potency,[3],inactive
same,Potency,[4],inactive
same,Potency,[5],inactive
same,outcome,[6],inactive
same,Potency,[8],inactive
same,Potency,[7],inactive
COc1ccc(/C(C)=C/C(=O)O)c(OC)c1,Potency,[1],inactive
same,Potency,[2],inactive
same,Potency,[3],inactive
same,Potency,[4],inactive
same,Potency,[5],inactive
same,outcome,[6],inactive
same,Potency,[8],inactive
same,Potency,[7],inactive
C=CCCC,Potency,[1],inactive
same,Potency,[2],inactive
same,Potency,[3],inactive
same,Potency,[4],inactive
same,Potency,[5],inactive
same,outcome,[6],inactive
same,Potency,[8],inactive
same,Potency,[7],inactive
CC(=O)c1ccc(Cl)c(Cl)c1Cl,Potency,[1],inactive
same,Potency,[2],inactive
same,Potency,[3],inactive
same,Potency,[4],inactive
same,outcome,[6],inactive
same,Potency,[8],inactive
same,Potency,[7],inactive
Cc1cc(C)c(C)c(O)c1,Potency,[1],inactive
same,Potency,[2],inactive
same,Potency,[3],inactive
same,Potency,[4],inactive
same,Potency,[5],inactive
same,outcome,[6],inactive
same,Potency,[8],inactive
same,Potency,[7],inactive
CC(CCl)OC(C)CCl (centres undefined),Potency,[1],inactive
same,Potency,[2],inactive
same,Potency,[3],inactive
same,Potency,[4],inactive
same,Potency,[5],inactive
same,outcome,[6],inactive
same,Potency,[8],inactive
same,Potency,[7],inactive
S=c1[nH][nH]c(=S)s1,Potency,[1],inactive
same,Potency,[2],inactive
same,Potency,[3],inactive
same,Potency,[4],inactive
same,Potency,[5],inactive
same,outcome,[6],inactive
same,Potency,[8],inactive
same,Potency,[7],inactive
COc1ccnc2c1CCCCC2S(=O)c1nc2ccccc2[nH]1 (centres undefined),Potency,[1],inactive
same,Potency,[2],inactive
same,Potency,[3],inactive
same,Potency,[4],inactive
same,outcome,[6],inactive
same,Potency,[8],inactive
same,Potency,[7],inactive
O=[N+]([O-])c1cccc(I)c1,Potency,[1],inactive
same,Potency,[2],inactive
same,Potency,[3],inactive
same,Potency,[4],inactive
same,outcome,[6],inactive
same,Potency,[8],inactive
same,Potency,[7],inactive
C/C(=C(\CCO)SS/C(CCO)=C(\C)N(C=O)Cc1cnc(C)nc1N)N(C=O)Cc1cnc(C)nc1N,Potency,[1],inactive
same,Potency,[2],inactive
same,Potency,[3],inactive
same,Potency,[4],inactive
same,Potency,[5],inactive
same,outcome,[6],inactive
same,Potency,[8],inactive
same,Potency,[7],inactive
O=C(Nc1ccccc1)c1cc([N+](=O)[O-])ccc1Cl,Potency,[1],inactive
same,Potency,[2],inactive
same,Potency,[3],inactive
same,Potency,[4],inactive
same,Potency,[5],inactive
same,outcome,[6],inactive
same,Potency,[8],61.1 µM (active)
same,Potency,[7],54.5 µM (active)
O=Cc1ccc([N+](=O)[O-])cc1,Potency,[1],inactive
same,Potency,[2],inactive
same,Potency,[3],inactive
same,Potency,[4],inactive
same,Potency,[5],inactive
same,outcome,[6],inactive
same,Potency,[8],inactive
same,Potency,[7],inactive
Cc1cc(N)n(-c2ccccc2)n1,Potency,[1],inactive
same,Potency,[2],inactive
same,Potency,[3],inactive
same,Potency,[4],inactive
same,Potency,[5],27.3 µM (active)
same,outcome,[6],inactive
same,Potency,[8],inactive
same,Potency,[7],inactive
O=C1CCCN1CCO,Potency,[1],inactive
same,Potency,[2],inactive
same,Potency,[3],inactive
same,Potency,[4],inactive
same,Potency,[5],inactive
same,outcome,[6],inactive
same,Potency,[8],inactive
same,Potency,[7],inactive
O=C(O)c1cccnc1Nc1cccc(C(F)(F)F)c1,Potency,[1],inactive
same,Potency,[2],inactive
same,Potency,[3],inactive
same,Potency,[4],inactive
same,outcome,[6],inactive
same,Potency,[8],inactive
same,Potency,[7],inactive
COc1cccc([C@H](O)C2CCN(CCc3ccc(F)cc3)CC2)c1OC,Potency,[1],inactive
same,Potency,[2],inactive
same,Potency,[3],inactive
same,Potency,[4],inactive
same,Potency,[5],inactive
same,outcome,[6],inactive
same,Potency,[8],inactive
same,Potency,[7],inactive
